Laboratory results taken from the supplement of paper PMC10849652.
About 7,900 targets were measured; listed, in parts, are those with a hit and a random draw of the rest. About 0.6% of all pairs of compound and target were hits.

What follows are targets tested with CN1C2=C(C3=C1C(=O)N(N=C3)CC4=CC(=CC=C4)N)SC(=C2)S(=O)C (assay: log2 fold change, soluble protein after heating vs DMSO (PISA); higher = thermal stabilisation; K562 cells, 10 uM, 30 min; active = over 0.2 and 3.5 SD of the protein, either way, in both replicates (recomputed)).
How it was run: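 K562 cells at 2×10^6 cells/mL were exposed to 10 μM compound for 30 min, then aliquots were heated for 3 min across 48°C-58°C, pooled, and extracted in PBS containing 0.5% NP-40 at 4°C. The supernatant after 21,000xg for 90 min was taken as soluble protein and measured by TMTpro 16plex LC-MS/MS with channel sums equalised. Thermal stability is reported relative to control samples, with values from duplicates. Fold changes are given on a log2 scale.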

Sequence of UniProt Q9UIQ6 (Q9UIQ6 whole entry, looked up): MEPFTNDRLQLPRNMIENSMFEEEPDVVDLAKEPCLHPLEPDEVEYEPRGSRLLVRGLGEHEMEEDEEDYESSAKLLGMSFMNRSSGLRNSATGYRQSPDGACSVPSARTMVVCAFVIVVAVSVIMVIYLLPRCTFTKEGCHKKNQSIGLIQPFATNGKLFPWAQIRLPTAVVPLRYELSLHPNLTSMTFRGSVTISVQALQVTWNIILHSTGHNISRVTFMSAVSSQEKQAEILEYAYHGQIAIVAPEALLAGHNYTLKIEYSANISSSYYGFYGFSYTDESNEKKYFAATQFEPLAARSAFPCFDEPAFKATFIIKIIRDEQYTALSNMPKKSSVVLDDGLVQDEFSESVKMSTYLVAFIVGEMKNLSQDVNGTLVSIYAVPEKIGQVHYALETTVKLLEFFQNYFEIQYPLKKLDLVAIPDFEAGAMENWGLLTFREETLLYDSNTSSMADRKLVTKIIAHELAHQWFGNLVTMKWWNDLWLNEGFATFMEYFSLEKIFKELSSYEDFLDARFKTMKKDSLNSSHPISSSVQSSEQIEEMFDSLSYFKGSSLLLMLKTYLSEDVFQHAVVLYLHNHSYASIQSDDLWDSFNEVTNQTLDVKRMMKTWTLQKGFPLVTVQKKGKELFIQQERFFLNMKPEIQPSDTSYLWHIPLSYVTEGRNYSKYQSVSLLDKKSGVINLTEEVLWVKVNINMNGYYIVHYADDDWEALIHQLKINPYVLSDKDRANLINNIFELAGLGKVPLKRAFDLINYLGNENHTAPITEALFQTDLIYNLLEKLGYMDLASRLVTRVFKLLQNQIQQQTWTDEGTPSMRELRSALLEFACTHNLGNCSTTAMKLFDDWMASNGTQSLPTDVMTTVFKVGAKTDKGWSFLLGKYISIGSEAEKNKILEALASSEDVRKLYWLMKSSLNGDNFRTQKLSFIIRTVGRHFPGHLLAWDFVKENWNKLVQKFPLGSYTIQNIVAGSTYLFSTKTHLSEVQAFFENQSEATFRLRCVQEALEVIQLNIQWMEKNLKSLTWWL
Sequence of UniProt O95232 (O95232 whole entry, looked up): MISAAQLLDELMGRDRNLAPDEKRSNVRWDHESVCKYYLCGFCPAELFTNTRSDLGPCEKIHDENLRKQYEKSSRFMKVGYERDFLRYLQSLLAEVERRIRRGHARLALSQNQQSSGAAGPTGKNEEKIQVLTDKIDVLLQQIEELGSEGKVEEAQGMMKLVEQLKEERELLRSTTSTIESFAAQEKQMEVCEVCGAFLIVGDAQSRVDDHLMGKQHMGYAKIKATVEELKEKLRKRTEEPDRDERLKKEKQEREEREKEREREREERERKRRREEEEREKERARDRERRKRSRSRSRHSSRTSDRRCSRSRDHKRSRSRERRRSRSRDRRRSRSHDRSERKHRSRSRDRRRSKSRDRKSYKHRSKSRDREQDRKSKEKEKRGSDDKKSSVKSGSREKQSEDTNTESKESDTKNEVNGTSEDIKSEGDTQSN
Sequence of UniProt A8MWY0 (A8MWY0 whole entry, looked up): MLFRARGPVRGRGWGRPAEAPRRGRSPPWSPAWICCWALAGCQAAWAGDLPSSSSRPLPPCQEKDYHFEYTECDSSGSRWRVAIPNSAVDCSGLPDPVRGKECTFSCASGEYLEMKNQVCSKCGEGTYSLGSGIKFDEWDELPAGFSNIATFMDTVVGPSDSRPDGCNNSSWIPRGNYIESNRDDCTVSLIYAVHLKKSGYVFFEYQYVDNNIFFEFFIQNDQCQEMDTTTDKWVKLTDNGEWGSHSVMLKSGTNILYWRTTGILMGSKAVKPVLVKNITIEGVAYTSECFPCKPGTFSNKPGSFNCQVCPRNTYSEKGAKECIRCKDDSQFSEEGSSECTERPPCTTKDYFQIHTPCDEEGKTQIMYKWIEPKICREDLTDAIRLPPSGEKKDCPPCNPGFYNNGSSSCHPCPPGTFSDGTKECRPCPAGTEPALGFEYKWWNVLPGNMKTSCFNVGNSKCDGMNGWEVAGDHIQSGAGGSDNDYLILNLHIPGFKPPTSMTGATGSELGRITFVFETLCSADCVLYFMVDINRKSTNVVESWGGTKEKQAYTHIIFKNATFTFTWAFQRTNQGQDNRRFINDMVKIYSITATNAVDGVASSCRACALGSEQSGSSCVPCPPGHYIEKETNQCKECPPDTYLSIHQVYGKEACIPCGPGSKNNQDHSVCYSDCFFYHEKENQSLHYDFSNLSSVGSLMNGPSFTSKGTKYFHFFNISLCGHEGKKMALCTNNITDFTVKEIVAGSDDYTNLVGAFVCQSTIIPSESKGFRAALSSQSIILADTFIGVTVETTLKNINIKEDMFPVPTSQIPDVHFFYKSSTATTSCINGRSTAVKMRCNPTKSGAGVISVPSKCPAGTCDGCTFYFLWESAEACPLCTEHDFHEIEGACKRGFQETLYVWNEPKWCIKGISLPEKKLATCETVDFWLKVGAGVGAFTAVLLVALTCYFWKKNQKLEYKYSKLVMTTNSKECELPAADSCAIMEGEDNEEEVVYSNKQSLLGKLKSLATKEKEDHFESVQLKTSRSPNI
Sequence of UniProt Q9BY66 (Q9BY66 whole entry, looked up): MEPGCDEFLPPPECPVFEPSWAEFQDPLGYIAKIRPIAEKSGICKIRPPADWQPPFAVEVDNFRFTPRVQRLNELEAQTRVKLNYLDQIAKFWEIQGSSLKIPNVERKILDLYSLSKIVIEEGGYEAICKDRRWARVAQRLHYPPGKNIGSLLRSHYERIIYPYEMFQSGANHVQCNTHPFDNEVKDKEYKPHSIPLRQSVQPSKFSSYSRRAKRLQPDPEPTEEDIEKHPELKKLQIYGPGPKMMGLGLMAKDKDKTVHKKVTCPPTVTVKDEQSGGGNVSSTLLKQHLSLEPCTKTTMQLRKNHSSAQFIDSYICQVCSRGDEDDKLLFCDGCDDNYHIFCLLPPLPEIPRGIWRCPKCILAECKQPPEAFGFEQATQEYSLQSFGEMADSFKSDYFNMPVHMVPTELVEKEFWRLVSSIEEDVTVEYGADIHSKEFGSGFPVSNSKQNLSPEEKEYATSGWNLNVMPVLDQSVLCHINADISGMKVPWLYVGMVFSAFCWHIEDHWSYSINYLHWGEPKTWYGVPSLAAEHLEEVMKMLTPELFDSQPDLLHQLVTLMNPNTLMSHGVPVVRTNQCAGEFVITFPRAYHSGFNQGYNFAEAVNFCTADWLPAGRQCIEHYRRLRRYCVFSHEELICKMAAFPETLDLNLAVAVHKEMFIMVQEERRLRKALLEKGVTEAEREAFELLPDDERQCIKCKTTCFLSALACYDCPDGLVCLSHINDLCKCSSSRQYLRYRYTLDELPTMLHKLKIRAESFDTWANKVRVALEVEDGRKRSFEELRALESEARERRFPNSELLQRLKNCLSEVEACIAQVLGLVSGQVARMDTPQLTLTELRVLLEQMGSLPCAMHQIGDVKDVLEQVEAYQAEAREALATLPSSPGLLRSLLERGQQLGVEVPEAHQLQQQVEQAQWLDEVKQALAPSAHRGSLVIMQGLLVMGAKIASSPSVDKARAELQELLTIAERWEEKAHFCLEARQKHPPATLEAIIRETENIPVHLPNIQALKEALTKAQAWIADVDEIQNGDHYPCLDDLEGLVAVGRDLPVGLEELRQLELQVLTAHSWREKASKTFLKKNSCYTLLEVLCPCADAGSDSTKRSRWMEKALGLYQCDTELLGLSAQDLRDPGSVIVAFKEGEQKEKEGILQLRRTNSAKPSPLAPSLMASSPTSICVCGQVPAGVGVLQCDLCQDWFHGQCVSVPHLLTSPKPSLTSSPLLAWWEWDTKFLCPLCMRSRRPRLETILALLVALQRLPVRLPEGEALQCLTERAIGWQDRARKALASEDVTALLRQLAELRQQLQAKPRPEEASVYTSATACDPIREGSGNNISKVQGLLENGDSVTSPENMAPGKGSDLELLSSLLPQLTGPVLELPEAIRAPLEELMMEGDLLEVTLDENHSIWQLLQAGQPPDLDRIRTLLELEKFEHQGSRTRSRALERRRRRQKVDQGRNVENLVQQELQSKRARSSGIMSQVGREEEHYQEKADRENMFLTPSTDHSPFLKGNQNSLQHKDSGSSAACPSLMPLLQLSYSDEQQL
Sequence of UniProt P32019 (P32019 whole entry, looked up): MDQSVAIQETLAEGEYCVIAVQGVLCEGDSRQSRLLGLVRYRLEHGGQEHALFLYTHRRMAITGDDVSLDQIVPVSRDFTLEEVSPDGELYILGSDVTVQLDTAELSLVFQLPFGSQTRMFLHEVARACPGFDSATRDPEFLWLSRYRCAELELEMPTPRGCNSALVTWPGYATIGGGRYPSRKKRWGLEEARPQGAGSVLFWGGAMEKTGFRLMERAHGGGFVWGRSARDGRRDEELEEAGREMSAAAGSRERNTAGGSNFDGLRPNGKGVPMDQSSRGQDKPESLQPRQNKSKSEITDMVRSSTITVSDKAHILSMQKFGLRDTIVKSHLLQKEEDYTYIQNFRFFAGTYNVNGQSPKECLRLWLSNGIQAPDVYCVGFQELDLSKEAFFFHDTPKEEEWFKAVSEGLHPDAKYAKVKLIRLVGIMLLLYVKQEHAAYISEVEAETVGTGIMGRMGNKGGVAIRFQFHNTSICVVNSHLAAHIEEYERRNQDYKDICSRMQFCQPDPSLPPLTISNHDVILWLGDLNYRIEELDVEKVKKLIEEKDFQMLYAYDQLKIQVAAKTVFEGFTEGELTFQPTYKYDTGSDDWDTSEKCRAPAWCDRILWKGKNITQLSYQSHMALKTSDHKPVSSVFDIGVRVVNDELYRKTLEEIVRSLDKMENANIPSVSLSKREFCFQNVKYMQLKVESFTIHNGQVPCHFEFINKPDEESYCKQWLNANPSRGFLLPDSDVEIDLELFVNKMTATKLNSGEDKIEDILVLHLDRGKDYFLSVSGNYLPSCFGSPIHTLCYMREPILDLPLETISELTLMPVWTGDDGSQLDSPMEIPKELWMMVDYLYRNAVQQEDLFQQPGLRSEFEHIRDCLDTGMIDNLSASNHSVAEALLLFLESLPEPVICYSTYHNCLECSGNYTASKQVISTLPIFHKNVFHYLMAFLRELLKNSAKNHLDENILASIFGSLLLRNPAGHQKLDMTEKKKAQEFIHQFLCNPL

log2 fold change, inactive:
IWS1 (UniProt Q96ST2) 0
LUC7L2 (UniProt Q9Y383) -0.025
MARK3 (UniProt P27448) 0.051
MIEF1 (UniProt L0R8F8) -0.028
KIF11 (UniProt P52732) 0.182
LPIN3 isoform 2 (UniProt Q9BQK8) 0.002
INPP5B (UniProt P32019) 0.12
LNPEP (UniProt Q9UIQ6) -0.025
KDM1A isoform 2 (UniProt O60341) -0.001
IPO13 (UniProt O94829) 0.048
MIEF1 (UniProt Q9NQG6) -0.018
KDELR2 (UniProt P33947) -0.063
KTN1 (UniProt Q86UP2) 0.127
KHDRBS1 (UniProt Q07666) -0.04
KSR1 (UniProt Q8IVT5) -0.05
LUC7L3 (UniProt O95232) -0.009
LAMP2 (UniProt P13473) -0.016
MED1 (UniProt Q15648) 0.024
MICU2 (UniProt Q8IYU8) 0.097
ILK (UniProt Q13418) 0.125
KIF13A (UniProt Q9H1H9) -0.012
KIF3A (UniProt Q9Y496) -0.023
KDM5D isoform 3 (UniProt Q9BY66) -0.14
KIAA1324L (UniProt A8MWY0) -0.112
MIER1 isoform 12 (UniProt Q8N108) -0.077
MIA2 (UniProt Q96PC5) 0.031
LIMA1 isoform 4 (UniProt Q9UHB6) -0.006
METTL18 (UniProt O95568) 0.005
KIF21A isoform 4 (UniProt Q7Z4S6) 0.054
LUC7L (UniProt Q9NQ29) 0.108
KEL (UniProt P23276) 0.018
LEO1 (UniProt Q8WVC0) -0.033
LARP4 isoform 4 (UniProt Q71RC2) 0.137
MFF (UniProt Q9GZY8) 0.031
MFN1 (UniProt Q8IWA4) -0.045
MCL1 (UniProt Q07820) -0.035
LYN (UniProt P07948) 0.144
ILVBL (UniProt A1L0T0) -0.068
KCTD2 (UniProt Q14681) 0.049
